# Out of some 310,000 compounds screened, about 14,000 (4.5%) showed an effect of 50% or more. Effects have a minus sign here. This excerpt belongs to a sample that is enriched for strong results.
# Molecular target: human ether-à-go-go-related gene (hERG) potassium channel (human, UniProt Q12809)
# Assay: primary screen, population patch clamp on CHO cells stably expressing hERG; higher = less effect of the substance
# 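Also: peak tail current of the secondary pulse compared with the same well before compound.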
# Chain of human ether-à-go-go-related gene (hERG) potassium channel (Q12809 whole entry, looked up): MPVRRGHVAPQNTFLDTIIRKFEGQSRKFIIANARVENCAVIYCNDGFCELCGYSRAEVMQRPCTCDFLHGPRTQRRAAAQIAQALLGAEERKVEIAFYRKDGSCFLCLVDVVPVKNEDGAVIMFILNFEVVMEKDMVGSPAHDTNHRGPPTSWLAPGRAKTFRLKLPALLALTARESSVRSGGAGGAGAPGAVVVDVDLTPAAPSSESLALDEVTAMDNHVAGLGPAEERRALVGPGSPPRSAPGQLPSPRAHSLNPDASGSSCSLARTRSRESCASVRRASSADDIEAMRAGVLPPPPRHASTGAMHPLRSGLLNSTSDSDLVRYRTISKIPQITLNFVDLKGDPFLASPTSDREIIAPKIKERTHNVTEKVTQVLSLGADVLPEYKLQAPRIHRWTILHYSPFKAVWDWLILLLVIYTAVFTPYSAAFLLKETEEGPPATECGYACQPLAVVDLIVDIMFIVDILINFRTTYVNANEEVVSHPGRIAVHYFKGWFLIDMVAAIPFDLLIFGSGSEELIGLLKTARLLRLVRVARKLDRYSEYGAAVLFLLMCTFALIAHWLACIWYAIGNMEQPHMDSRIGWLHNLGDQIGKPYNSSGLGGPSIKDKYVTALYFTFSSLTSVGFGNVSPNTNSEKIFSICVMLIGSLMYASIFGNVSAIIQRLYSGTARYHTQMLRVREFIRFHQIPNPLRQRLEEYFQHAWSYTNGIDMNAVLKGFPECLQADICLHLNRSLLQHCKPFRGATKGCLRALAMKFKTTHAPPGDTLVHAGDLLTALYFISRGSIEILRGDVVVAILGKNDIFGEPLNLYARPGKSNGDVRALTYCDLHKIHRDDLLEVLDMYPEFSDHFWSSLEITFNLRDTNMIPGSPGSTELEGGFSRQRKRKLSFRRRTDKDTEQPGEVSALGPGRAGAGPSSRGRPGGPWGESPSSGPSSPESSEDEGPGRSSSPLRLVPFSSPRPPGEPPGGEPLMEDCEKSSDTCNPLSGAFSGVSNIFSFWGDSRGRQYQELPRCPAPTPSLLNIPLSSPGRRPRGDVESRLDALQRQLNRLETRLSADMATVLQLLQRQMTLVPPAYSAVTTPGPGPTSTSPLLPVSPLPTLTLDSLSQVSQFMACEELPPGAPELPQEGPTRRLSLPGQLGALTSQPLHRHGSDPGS
row,Structure (SMILES),"hERG current change (%, negative = inhibition) at 10uM [%]"
1,CCCCN(C)C(=O)c1cn(CC)c2nc(C)ccc2c1=O,-3.49
2,COc1ccc(CNC(=O)CSc2n[nH]c(N)n2)cc1OC,-77.5
3,O=S(=O)(c1ccc(Nc2ccc(-c3ccc4c(c3)OCCO4)nn2)cc1)N1CCCC1,5.27
4,Nc1ccc(O)cc1C(=O)OCC(=O)c1ccc(C2CCCCC2)cc1,8.51
5,CCN1CCC(NC(=O)Nc2cccc(C(F)(F)F)c2)CC1,-51.1
6,COc1ccc(CNC(=O)C/C(C)=N/NC(=O)Cc2ccc(OC)cc2)cc1,3.39
7,Cl.Clc1ccc(OCc2nnc(SCCN3CCCCC3)n2Cc2ccco2)cc1,-75.9
8,Cc1cc(=O)oc(C)c1C(=O)NCc1ccc(F)cc1,-15.9
9,COc1ccccc1C1CC(c2ccc(Cl)cc2Cl)Nc2nc(N)nn21 (centres unmarked),-44.7
10,O=C(CCCCCN1C(=O)c2cccc3cccc(c23)C1=O)NCCCO,-1.71
11,NC(=O)CC(NC(=O)c1ccccc1)c1ccc(N2CCC(Cc3ccccc3)CC2)c([N+](=O)[O-])c1 (centres unmarked),4.44
12,COc1ccc(-c2n[nH]c3c2CN(C(=O)c2ccc(OC)c(OC)c2)CC3)cc1,-15.5
13,CCc1ccc(-c2cc(C)no2)cc1S(=O)(=O)N1CCN(c2ccccn2)CC1,4.29
14,O=C(/C=C/c1ccc([N+](=O)[O-])cc1)NCc1ccco1,-24.1
15,O=C(NN1C(=O)C2C3C=CC(C4CC34)C2C1=O)c1ccc(Br)cc1 (centres unmarked),22.8
16,N=c1c(C(=O)NC2CCCC2)cc2c(=O)n3ccccc3nc2n1CC1CCCO1 (centres unmarked),-83.7
17,COc1ccc(S(=O)(=O)N2CCN(C(=O)c3cc(-c4ccc(Br)cc4)n[nH]3)CC2)cc1OC,-13.5
18,COc1ccccc1N1CCN(C(=O)Cn2c(=O)[nH]c3ccsc3c2=O)CC1,-1.18
19,O=C(/C=C/c1cccc([N+](=O)[O-])c1)c1ccc2c(c1)OCCO2,3.36
20,Cl.OC(COCC1COc2ccccc2O1)CN1CCN(c2ccccc2)CC1 (centres unmarked),-64.1
21,OCCC1CN(Cc2ccc(C(F)(F)F)cc2)CCN1Cc1ccccc1 (centres unmarked),-56.8
22,CCOc1ccc(C(=O)Nc2ccc(N3CCN(C(C)=O)CC3)cc2)cc1[N+](=O)[O-],-45.5
23,COC(=O)c1nnn(-c2nonc2N)c1CSCCO,14.6
24,Cc1cc(C)n2cc(-c3ccc(Cl)cc3)c(C(=O)O)c2n1,-50.9

row,Structure (SMILES),"hERG current change (%, negative = inhibition) at 10uM [%]"
1,CN(Cc1ccccc1)C1=CC(=[N+]2CCCC2)CC(C)(C)C1.[I-],-55.4
2,N#CC1=C(N)Oc2n[nH]c(-c3ccccn3)c2C1c1c(F)cccc1Cl (centres unmarked),-3.23
3,CCCc1cc(=O)oc2cc(OCc3cc(OC)c(OC)c(OC)c3)c(Cl)cc12,17.4
4,COc1ccc(C(=O)CN2CCN(CCN3C(=O)c4cccc5cccc(c45)C3=O)CC2)cc1,-26.5
5,O=C(NCCc1ccccn1)C1CCCN(S(=O)(=O)Cc2ccccc2)C1 (centres unmarked),9.26
6,O=C(O)COn1c(-c2ccccc2)nc2ccc([N+](=O)[O-])cc21,11.3
7,c1csc(-c2nn3c(Cn4nnc5ccccc54)nnc3s2)c1,16.6
8,O=C(CN1CCN(CC(=O)Nc2cccc(F)c2)CC1)NCC1(N2CCOCC2)CCCCC1,-27
9,CSc1ncc(CN2CCCC(C(=O)c3cccc(Cl)c3)C2)cn1 (centres unmarked),-47.1
10,COc1ccc2c(c1)c(C(=O)N/N=C/c1ccc(Cl)cc1)c(C)n2C,-58.6
11,CCOC(=O)CNC(=O)CSc1nnc(NC(=O)c2ccc3c(c2)OCO3)s1,3.8
12,O=C(CNC(=O)Cc1ccccc1)NCC(=O)OCc1ccc(C(=O)c2ccccc2)cc1,-5.33
13,Cc1cc(C)cc(N/C(N)=N/c2nc(C)cc(C)n2)c1,-50
14,Cc1cccc(S(=O)(=O)Nc2ccc(-c3ccc4nncn4n3)cc2)c1,-123
15,Cc1ccc(N2CC(C(=O)Nc3ccc(C)c(S(=O)(=O)N(C)C)c3)CC2=O)cc1 (centres unmarked),-25.2
16,COc1ccc2oc(C(=O)N(C)CCOc3ccccc3)c(C)c2c1,-28.9
17,O=C(CN(C1CCCCC1)S(=O)(=O)c1ccc(Cl)cc1)NCCCO,-25.8
18,Cc1ccc2c(C)c(C(=O)Nc3c(C)n(C)n(-c4ccccc4)c3=O)oc2c1,-2.96
19,O=C(O)/C=C\c1cccc(-n2cnnn2)c1,-1.3
20,O=C1CCN(Cc2ccccc2)CCN1[C@H](COc1ccccc1)Cc1ccccc1,-56.4
21,O=C(CN(C(=O)c1csnn1)c1ccc(F)cc1)NCc1ccc2c(c1)OCO2,9.12
22,CCc1ccc2c(c1)C(C)=CC(C)(C)N2,17
23,O=C(NCCCn1ccnc1)c1cc(-c2cccnc2)nc2ccc(Br)cc12,-45.1
24,Cc1ccc(C(C)C)cc1OCC(=O)NNC(=O)Nc1ccccc1,28.3

row,Structure (SMILES),"hERG current change (%, negative = inhibition) at 10uM [%]"
1,O=C1c2ccccc2C(=O)c2c1cccc2N1CCOCC1,-30.4
2,CCS(=O)(=O)N1CCC(C(=O)c2ccc(Cl)cc2)CC1,-47.3
3,CN(CC(=O)Nc1ccc(Cl)cc1)CC(=O)Nc1cc(Cl)ccc1C#N,-38.4
4,CCn1c2ccccc2c2cc(NC(=O)c3cccc([N+](=O)[O-])c3C)ccc21,7.76
5,CC(Oc1ncnc2ccccc12)C(=O)Nc1cccc(S(=O)(=O)N2CCOCC2)c1 (centres unmarked),-11.3
6,Cc1cc(N2C(=O)c3ccccc3C2=O)n(C)n1,9.7
7,COc1ccccc1N1CCN(C(=O)c2sc3ncn(CC(=O)N4CCC(C)CC4)c(=O)c3c2C)CC1,-29.3
8,Cc1ccc(CSc2nnc(C)c(=O)[nH]2)cc1,10.9
9,CN(C)/C=N/c1nc2nccc(-c3ccc(F)cc3)n2n1,13.8
10,CC(C)c1ccc(S(=O)(=O)N2CCN(C(=O)C3CCCC3)CC2)cc1,2.78
11,CCN1CCN(CCCN(Cc2ccco2)C(=S)Nc2ccc(Cl)c(C)c2)CC1,-74.8
12,CCOCCCn1c(=O)c(NC(=O)c2ccc(OCC)cc2)c2n(c1=S)CCCCC2,-27.8
13,COc1ccccc1C(=O)N/C(=C\c1ccccc1)C(=O)NCc1ccco1,-38.1
14,O=c1cc(-c2ccccc2)c2ccc(O)c(CN3CCCCC3)c2o1,-8.89
15,Cc1cc(=O)n(Cc2ccccc2)c2ccccc12,4.79
16,Cc1cc(C(=O)N2CCCC(N3CCN(c4cccc(C(F)(F)F)c4)CC3)C2)c(C)o1 (centres unmarked),-23.2
17,CC(C)[C@H](NC(=O)OCc1ccccc1)C(=O)OCC(=O)N1CCN(c2ccc(F)cc2)CC1,-75.3
18,CS(=O)(=O)Nc1cccc(C2=NN(C(=O)c3cccc([N+](=O)[O-])c3)C(c3cccs3)C2)c1 (centres unmarked),-13.4
19,O=c1c2ccc(Cl)cc2[nH]c(=S)n1CCCN1CCOCC1,-22.6
20,COc1ccc(C2c3ccc(O)cc3Oc3ncn4nc(-c5ccncc5)nc4c32)cc1OC (centres unmarked),5.39
21,O=C(OCc1cc(=O)oc2cc(O)ccc12)c1cc(S(=O)(=O)N2CCOCC2)ccc1F,5.32
22,CCn1c(C2CC(=O)N(c3cc(C)cc(C)c3)C2)nc2ccccc21 (centres unmarked),-2.71
23,COc1cc(CCC(=O)OCc2ccccc2C#N)cc(OC)c1OC,7.42
24,N#CC1(NC(=O)COC(=O)CCCN=C2NS(=O)(=O)c3ccccc32)CCCCC1,15

row,Structure (SMILES),"hERG current change (%, negative = inhibition) at 10uM [%]"
1,Cc1cccc(NC(=O)CCN2C(=O)c3cccc([N+](=O)[O-])c3C2=O)c1,10.8
2,CC(=O)Nc1sc2c(c1CN1CCN(C)CC1)CCCC2,-1.92
3,O=[N+]([O-])c1ccc(Sc2nccn2Cc2ccccc2)cc1,-59.5
4,COC(=O)c1sccc1NC(=O)CN1CCN(c2ccc(F)cc2)CC1,6.89
5,COc1ccc(NS(=O)(=O)c2ccc(N3CCOCC3)c(NC(=O)c3ccco3)c2)cc1,30.3
6,Cc1ccc(S(=O)(=O)N(C)/N=C/C=C/c2ccccc2)cc1,0.391
7,Cc1c(C(=O)NCc2ccccn2)sc2nc(-c3ccccc3)cn12,-18.6
8,Cl.OC(COCc1ccc(Cl)cc1)CN1CCc2ccccc2C1 (centres unmarked),-70.4
9,COc1ccc(C(=O)NC2CC2)cc1OC1CCN(Cc2ccccc2)CC1,-81.6
10,COc1ccccc1NC(=O)CC(c1ccc(OC(C)C)cc1)c1ccccc1OC (centres unmarked),-1.62
11,O=C(Nc1ccc(Cl)cc1)N(CCCN1CCOCC1)Cc1cccs1,-70.7
12,CS(=O)(=O)c1ccccc1C(=O)N1CCN(Cc2ccccc2)CC1,23.7
13,O=C1c2ccccc2C(=O)N1c1ncn[nH]1,11.3
14,CCC1CCCCN1C(=S)NCc1ccccc1 (centres unmarked),-1.29
15,NC(=O)C1CCN(C2=C(NS(=O)(=O)c3ccccc3)C(=O)c3ccccc3C2=O)CC1,-13.9
16,O=C(NCc1cccs1)C1CCCN1C(=O)Nc1ccccc1 (centres unmarked),21
17,Cc1cccc(NS(=O)(=O)c2cccc(C(=O)N3CCCC3)c2)c1,4.7
18,CCCOC1CCCN(C(=O)c2cc(COc3ccc(-n4cncn4)cc3)on2)C1 (centres unmarked),-79
19,Cc1ccc(-c2ccc(S(=O)(=O)N3CC(C)OC(C)C3)cc2)cc1 (centres unmarked),18.7
20,Clc1ccc(C[n+]2cc(-c3ccccc3)n3c2CCC3)cc1.[Cl-],-33.5
21,COc1ccc(CN(CC(=O)NCc2ccc(F)cc2)C(=O)CCC(=O)Nc2ccccn2)cc1,-28.2
22,C/C(=C\C(=O)OCC(=O)NCc1ccccc1)C(=O)OCC(=O)NCc1ccccc1,18.8
23,CC(NCCc1ccc(O)cc1)C(O)c1ccc(O)cc1.Cl (centres unmarked),5.08

# — PMC4336329 (PLoS ONE, 2015)
